How the values were obtained:
Assay in all cases: PBM binding z-score (relative to random genomic background probes); higher = stronger binding; sequences stand for … in GC…GCGATTGACAGCGTAGAATGAAGG
[1] = test system: FXR:RXRa (NR concentration 270 nM, RXRa partner concentration 90 nM)
Procedure, shortened: (§1)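 Binding buffer was PBS pH 7.4 with 2% milk, 0.02% Triton X-100, 1 mM DTT, 0.2 mg/mL BSA and 0.4 mg/ml salmon testes DNA. In it, ligand-free nuclear receptor dimers were incubated 1 h on custom Agilent 4×180K protein-binding microarrays carrying double-stranded probes. Antibodies against each partner (one per run) detected binding, and z-scores were calculated against random background probes after regression normalization of scanned fluorescence.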

[2] = test system: LXRa:RXRa (NR concentration 270 nM, RXRa partner concentration 90 nM)
Procedure, shortened: as §1

[3] = test system: LXRa homodimer (NR concentration 270 nM)
Procedure, shortened: as §1

[4] = test system: LXRb:RXRa (NR concentration 270 nM, RXRa partner concentration 90 nM)
Procedure, shortened: as §1

[5] = test system: LXRb homodimer (NR concentration 270 nM)
Procedure, shortened: as §1

[6] = test system: PPARa:RXRa (NR concentration 270 nM, RXRa partner concentration 90 nM)
Procedure, shortened: as §1

[7] = test system: PPARg:RXRa (NR concentration 180 nM, RXRa partner concentration 90 nM)
Procedure, shortened: as §1

[8] = test system: PPARg:RXRa 270nM:90nM, anti-RXR (NR concentration 270 nM, RXRa partner concentration 90 nM)
Procedure, shortened: as §1

[9] = test system: PPARg:RXRa 30nM:10nM, anti-RXR (NR concentration 30 nM, RXRa partner concentration 10 nM)
Procedure, shortened: as §1

[10] = test system: PPARg:RXRa 90nM:30nM, anti-RXR (NR concentration 90 nM, RXRa partner concentration 30 nM)
Procedure, shortened: as §1

Sequence	PBM binding z-score [1]	PBM binding z-score [2]	PBM binding z-score [3]	PBM binding z-score [4]	PBM binding z-score [5]	PBM binding z-score [6]	PBM binding z-score [7]	PBM binding z-score [8]	PBM binding z-score [9]	PBM binding z-score [10]
GATACAGTGTCAAGGCCAGAGTACGCGTATTGAT	-0.101	-0.189	-0.775	-0.147	-0.421	0.43	0.593	0.129	-0.172	-0.0433
ACTAGCAGGCCAAGTTTGGGTCACACAAACAAAG	0.341	0.408	-0.252	1.17	-0.354	1.85	0.563	0.793	-0.154	0.0156
TCTAGCAGGCGAGAGGGTCACTCAAGAGGTACGG	0.647	0.656	-0.616	1.05	-1.27	2.03	0.765	1.64	1.43	1.6
TCTCGGAGGGCACGAAAGGTCAGAGCTCGACATC	4.52	6.49	2.82	4.29	-0.405	4.24	2.69	3.93	2.36	3.06
CGTCCAAGGCCAAGGTCAGTGAAAGAGACTCGAA	1.58	1.15	-0.343	1.21	-0.878	2.04	0.804	0.725	-0.305	0.665
GCTGCTAGATCAGGTTGGTCAGCTAACGGGTACG	-0.615	-0.876	-0.323	-0.953	-0.822	-1.19	-0.285	-1.02	-0.624	-0.926
TCATATAGGTAAACAGGTGAACGTCCGTAAGTTA	1.03	1.3	0.422	1.09	-0.0806	2.56	2.7	3.48	4.2	3.9
CCTTACGGGTCAGTCCAGGTTATAGCATCGGAGT	3.69	3.88	0.251	1.74	-0.12	2.85	1.11	1.64	0.319	0.821
CCTATTAGTTGACCATAAGGGCAACCGTAGCTCG	0.644	0.364	0.502	0.478	0.7	0.679	0.376	0.487	0.0256	0.357
AATACAGTGTCACTAGGCCAGAGTAGGTACGAAT	-0.0447	0.0759	-0.316	-0.0896	-0.131	1.44	1.82	1.52	0.462	0.705
CCTATGAGTTGACCATAAGGGCAACCGAAGCTCG	0.925	0.669	-0.0503	0.247	0.184	0.685	0.512	0.342	-0.144	-0.218
ACTAACAGGCCAAGTTTGGGTCACTCAAACAAAG	0.517	0.251	-0.258	0.977	0.105	1.45	0.241	0.254	-0.0822	0.083
CGTCCAAGGTTAGAGAGGTCAGTGAATGCCGAGT	2.67	3.01	1.94	2.48	-0.312	3.11	0.589	1.66	-0.029	0.655
TCTTGTAGATCAGCAGGTTAAGAAAGCTGGCCAA	-0.00874	0.161	-0.357	0.167	-0.4	0.684	-0.446	1.3	2.21	1.66
CCTACTGGGCCATCAGGACATTGATATCAACGTT	0.247	-0.3	0.171	-0.621	-0.424	0.703	1.19	1.26	0.361	0.825
GCAGACAGGTGAAACGCAGGTAAGTCAGGGTGGC	-0.334	-0.134	-0.679	-0.502	-0.938	0.476	0.369	-0.16	-0.946	-0.534
TCTATTAGTGGATTAGGGCAACCGAAACAGCGGA	0.803	0.521	0.262	0.532	0.78	0.571	0.412	1.68	3.07	2.64
CGAACTAGGTCATTCACAGGACAGTGAATAGTAA	4.72	3.19	0.593	2.48	0.493	4.67	7.34	6.26	3.72	5.9
GCGACTGGGGCAAAGCAGGTTAGCATAAGGTTGG	0.494	-0.573	-0.598	-0.43	-1.24	0.977	1.14	0.948	-0.509	0.412

Sequence	PBM binding z-score [1]	PBM binding z-score [2]	PBM binding z-score [3]	PBM binding z-score [4]	PBM binding z-score [5]	PBM binding z-score [6]	PBM binding z-score [7]	PBM binding z-score [8]	PBM binding z-score [9]	PBM binding z-score [10]
AGTCACAGTTCAGGACGAGGTAACGTAAAGCACG	1.01	0.828	0.0856	0.666	-0.159	1.35	1.15	0.998	0.403	0.623
ACTATTAGTTGAGACGAGGGCAAGCGATAGGTTG	0.338	-0.125	-0.12	-0.138	-0.0702	0.257	0.699	0.134	0.381	0.467
GCAGACAGGTGAAACGCAGGTAACTCAGGGTGGC	-0.388	0.00311	-0.515	-0.48	-1	0.864	0.383	-0.117	-0.52	-0.467
CGCGAAAGGTCGGTTGAGGTGAGTATACGGATAA	2.66	1.81	-0.0594	1.38	-0.0248	2.75	0.872	1.45	0.235	0.88
CCTTACGGGTCACTGACGGGTTATAGCATTTGGA	5.28	3.6	0.0563	3.42	0.119	4.67	4.31	4.28	1.63	2.74
TCATGTAGATCAGCAGGTTAAGAAAGCTGGCCAA	-0.0707	0.39	-0.338	0.259	-0.58	0.606	-0.175	1.5	2.67	2.16
ACTCTGAGGACAAAGGTCAGAGCTACGCCAGTGA	4.52	4.08	1.44	3.34	0.531	4.76	7.44	7	5.4	6.74
TGAATGAGGTTAAAGATCAGGGAGCGTGGCGTCG	2.85	2.34	-0.379	1.14	0.0684	4.39	5.63	5.88	5.47	6.49
GCATATAGGTAATACAAGTTGAAAGTCCGATTGT	0.281	0.793	-0.112	0.0778	-0.33	1	1.05	0.484	-0.0817	0.166
CCGACTGGGGCAGAAAGGTTACCATTCCATCCGG	0.282	0.271	-0.165	0.84	-1.08	1.93	1.48	2.66	0.414	2.13
ATCGAAAGGTCTACGAGGTGAGTATACACCGTTT	0.287	0.343	-0.515	0.353	-0.0521	1.03	0.797	0.573	0.114	0.523
GGAACGAGGGCAAAGTTGATAGTATCTGTCGACG	1.26	0.763	-0.348	0.972	-0.379	4.02	6.9	7.32	6.78	7.32
AGAATGAGGTTATACGTAGAACAGGGAAGAAAGT	2.01	1.58	-0.14	1.56	0.0441	3.07	2.2	1.83	1.07	1.68
ATCTCTAGGTAAAAGTTCAGTGATTCCCGAGGAT	0.618	1.07	1.4	0.613	0.691	4.08	7.48	7.11	7.32	8.09
CGACAAAGTTCAAGGTAACGTAACAGAAAGCAGC	5.84	5.54	1.97	3.29	0.658	4.63	3.59	4.67	1.47	3.46
CAAACTAGGGCAAGAGGTCAAAGTCCGCTTCCCG	5.03	5.04	4.65	4.67	0.677	5.74	8.05	6.92	5.45	6.96
CCGACTGGGCCAAGGTTACCATAACGCACAGCCA	0.00014	0.358	-0.181	0.279	-1.2	1.01	1.97	2.37	0.199	1.39
CGTCCAAGGTCAGAGAGGTCAGTGAATGCCGAGT	6.03	5.21	3	4.19	0.123	4.72	3.4	4.41	0.873	3.2
ATCTTTAGGTAAAGATAGTTCAGTGAATGCAAAT	0.178	4.41	0.491	0.995	0.495	0.508	0.63	0.465	0.338	0.506

From the supplement of paper PMC6555819
